Pol iota inh: blocks human DNA polymerase iota activity | Q9UNA4 | Pol iota fluorescent replication assay, 10 min | Potency, µM (series often up to 115 µM), for the others: top-dose activity, negative = inhibition, most hits filed as inhibitors | 390,000 compounds, 1% hits
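Fluorescent replication assay read twice, at 0 min and 10 min after adding 50 nM (final) substrate. Enzyme (10 nM) and compounds were first incubated 15 min at room temperature; enzyme-free buffer wells were negative controls.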
POLB inh: blocks human DNA polymerase beta activity; P06746; Pol beta primer extension/strand displacement, fluorescence kinetic; Potency, µM (doses to about 114 µM), without a hit: at the highest dose activity change, negative = inhibition, hits mostly inhibitors; 340,000 compounds, 1.3% hits; also: % is scaled to controls: 0 for no effect and ±100 for the full control effect
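Pol beta (10 nM) was preincubated with compound for 15 min at room temperature. The reaction was then started with 50 nM substrate and read immediately and after a further 10 min at room temperature.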
FEN1 inhibitor: inhibitors of human flap endonuclease 1 | P39748 | Recombinant FEN1 flap cleavage, fluorescence, 15 min | Potency, µM (highest dose often 114 µM), for inactives: at the highest dose activity change, negative = inhibition, usual class: inhibitors | 390,000 compounds, 0.35% hits | AID 588795; also: % is scaled to controls: 0 for no effect and ±100 for the full control effect; nearly all actives have a fitted effect of over 65% in size
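Read-out was taken twice, immediately and after 15 min, following addition of 50 nM substrate to 10 nM FEN1 that had sat with test compound for 15 min at room temperature. Curves came from a four-parameter Hill model.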
WRN helicase inh: inhibitors of human WRN helicase. Q14191. WRN helicase unwinding, fluorescent forked duplex, kinetic. Potency, µM (titrated, usually from 114 µM), inactives show at the top dose activity change, negative = inhibition, actives largely listed as inhibitors. 360,000 compounds, 0.46% hits. AID 651768; also: % is scaled to controls: 0 for no effect and ±100 for the full control effect; nearly all actives have a fitted effect of over 55% in size
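WRN at 20 nM final was preincubated with compound for 15 min at room temperature; reaction started with 100 nM forked duplex oligonucleotide carrying fluorophore and quencher plus 2 mM ATP (final). Unwinding followed kinetically by red fluorescence (ex 525/em 598 nm).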
Pol eta inh: DNA polymerase eta (human) inhibition | Q9Y253 | recombinant Pol eta, fluorescent DNA replication assay | 390,000 compounds, 1.2% hits | Potency, µM (doses to about 114 µM), for the others: at the highest dose activity change, negative = inhibition, actives largely listed as inhibitors; also: % is scaled to controls: 0 for no effect and ±100 for the full control effect
Target sequence (Q9Y253 whole entry, looked up): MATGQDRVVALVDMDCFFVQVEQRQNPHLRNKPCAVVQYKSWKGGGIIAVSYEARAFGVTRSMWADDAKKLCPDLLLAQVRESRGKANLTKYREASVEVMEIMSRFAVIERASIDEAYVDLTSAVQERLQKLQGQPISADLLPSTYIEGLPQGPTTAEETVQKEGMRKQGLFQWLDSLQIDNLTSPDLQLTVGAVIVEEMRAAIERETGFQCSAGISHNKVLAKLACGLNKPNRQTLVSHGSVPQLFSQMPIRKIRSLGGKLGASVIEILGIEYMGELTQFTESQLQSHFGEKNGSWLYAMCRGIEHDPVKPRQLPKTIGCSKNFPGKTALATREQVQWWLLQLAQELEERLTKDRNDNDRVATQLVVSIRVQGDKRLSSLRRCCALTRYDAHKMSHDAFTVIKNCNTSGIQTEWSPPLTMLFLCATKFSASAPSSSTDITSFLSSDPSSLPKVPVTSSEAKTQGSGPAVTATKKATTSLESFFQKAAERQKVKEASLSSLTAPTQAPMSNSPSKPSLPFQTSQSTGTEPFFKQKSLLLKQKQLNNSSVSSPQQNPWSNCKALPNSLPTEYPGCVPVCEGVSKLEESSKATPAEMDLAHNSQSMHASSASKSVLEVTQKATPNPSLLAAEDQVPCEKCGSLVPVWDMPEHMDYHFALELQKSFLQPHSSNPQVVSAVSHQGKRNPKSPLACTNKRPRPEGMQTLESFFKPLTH
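Fluorescent replication assay: 50 nM final substrate added after a 15 min room-temperature compound preincubation with 10 nM enzyme. Signal taken at 0 min and again at 10 min.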
POLK inh: DNA polymerase kappa (human) inhibition | 400,000 compounds, 0.53% hits | Potency, µM (titrated, usually from 107 µM), for the others: at the top dose activity, negative = inhibition, most hits filed as inhibitors | purified Pol kappa, fluorescent DNA synthesis assay, 10 min | AID 588579; also: % is scaled to controls: 0 for no effect and ±100 for the full control effect
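Activity was followed as the change in fluorescence between reads at 0 and 10 min after starting the reaction with 50 nM substrate. Beforehand, 10 nM polymerase had been preincubated with compound for 15 min at room temperature.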
Active calls of the source: *; ? = inconclusive; · = not tested or not shown; [ ] = remark or other dose. Compounds with a hit are over-represented: about 2.4% of the library has one in this group of screens. Calls follow the shape of the dose curve; as a rule, active = well fitted curve in the direction sought with a large enough effect; inconclusive = small, poorly fitted or top-dose-only effect, or another doubt; inactive = no such curve, though single readings can be large; an effect the other way counts as inactive or inconclusive. Potency is read from the fitted curve at half-maximal effect.

SMILES	Pol iota inh	POLB inh	FEN1 inhibitor	WRN helicase inh	Pol eta inh	POLK inh
COc1ccc(Br)cc1CNC(=O)c1nn(-c2ccc(C)cc2)c(=O)c2c1c1ccccc1n2C	-6%	18%	-14%	·	-8%	-11%
Cc1[nH]n(C(N)=S)c(=O)c1N=Nc1ccc([N+](=O)[O-])cc1Cl	40µM*	29%	2%	-18%	-24%	-14%
Cc1cc2nc(-c3ccc(OCc4ccc(F)cc4)cc3)cc(C(F)(F)F)n2n1	45%	17%	0%	·	-16%	-5%
COc1cccc(N2CCN(S(=O)(=O)c3ccc(-c4ccno4)cc3OC)CC2)c1	1%	-1%	-11%	·	-14%	-11%[60.1 µM]
COc1cc2[nH]c(=S)nc(NC3CCCCCC3)c2cc1OC	-21%	?	45µM*	?	-3%	-16%
O=C(CSc1nc2nn(-c3ccccc3)c(=O)c-2c2n1CCCCC2)c1ccc(O)c(O)c1	2µM*	·	?	2.8µM*	1.8µM*	4µM*
CN1C(=O)S/C(=C\c2ccccc2OCc2ccc(C(=O)O)cc2)C1=O	19%	-1%	7%	-12%	?	-7%
[N-]=C=C1C(=S)NC(=O)[C@H]([n+]2ccccc2)[C@H]1c1ccc(Cl)cc1	10%	?	-17%	-1%	3%	2%
CCOC(=O)CCc1c(C)nc2cc(-c3cc(OC)cc(OC)c3)[nH]n2c1=O	4%	28µM*	14%	·	-15%	-9%
COc1ccccc1-n1c(C)cc(/C=C2/C(=N)N3C(=NC2=O)SN=C3S(C)(=O)=O)c1C	-6%	-12%	-1%	-8%	79µM*	-36%
CC1(C)C(=O)NC2=C1C(=O)C(=O)c1ccccc12	·	·	·	·	·	-16%[12 µM]
Cc1c(O)nc2sc3ccccc3n2c1=O	·	-4%	·	·	·	·
O=C(O)/C(=C\c1cccc(O)c1)c1ccc(S(=O)(=O)N2CCCC2)s1	?	·	-1%	-4%[11.6 µM]	35µM*	?
COc1ccccc1C(=O)N=Nc1c(O)[nH]c2ccc([N+](=O)[O-])cc12	-21%	-27%	-26%	-13%	-7%	?
COc1ccc(OC)c(NC(=O)C(=O)/C=C(\O)c2cc(OC)ccc2OC)c1	17%	7%	40µM*	-12%[57.1 µM]	-9%	-14%
COc1ccc(Br)c(C(=O)Nc2cc3c(cc2N2CCCCC2)n(C)c(=O)c(=O)n3C)c1	49%	2%	-14%	·	-17%	-22%
NC(=S)n1[nH]c(-c2ccc([N+](=O)[O-])cc2)c(N=Nc2cccc(Cl)c2)c1=O	20µM*	?	50µM*	-11%	40µM*	?
CCC(=O)Nc1ccc(C(=O)CSc2nnc(-c3ccccc3F)n2C2CC2)cc1	?	28µM*	5%	-6%	?	-32%
O=C(Nc1ccc2nn(-c3ccccc3)nc2c1)c1ccc2c(c1)OCO2	-9%	40µM*	-22%	-25%	?	-31%
CN(C)c1ccc(C2C=Cc3ccccc32)c2ccccc12 (centres undefined)	21%	·	-3%	·	·	9%
CC1=NN(c2ccccc2)C(=O)C1N=Nc1ccc(N)cc1 (centres undefined)	?	22µM*	-23%	-17%	-5%	-11%
Cc1cc2c(cc1C)-n1nnnc1C(N(Cc1ccccc1)Cc1ccccc1)C(=O)N2 (centres undefined)	·	·	·	-2%	·	·
COc1cc(/C=C(\C#N)C(=O)N2CCc3ccccc32)ccc1O	-2%	0%	-16%	-7%	-3%	-12%
COc1ccc([N+](=O)[O-])cc1NC(=O)Nc1ccc(OC)c(OC)c1	-29%	20µM*	-15%	?	-9%	-22%
Cc1ccc(/C=C/C(=O)NCc2ccco2)o1	·	22µM*	·	·	·	·
SMILES	Pol iota inh	POLB inh	FEN1 inhibitor	WRN helicase inh	Pol eta inh	POLK inh
COc1cc2c(NC3CCN(C(C)C)CC3)nc(N3CCCN(C)CC3)nc2cc1OCCOCCN1CCCC1	?	·	20µM*	·	·	?
Cc1ccc(C)c(NC(=O)Cn2cc(C(=O)C3CCCCC3)c3ccccc32)c1	10%	-1%	-3%	·	-19%	-6%
CCC(CN(C)C)Oc1cc(NCc2ccccc2)c2ncn(C(C)C)c2c1 (centres undefined)	14µM*	·	?	3%	-17%	-12%
O=C1/C(=C/c2ccncc2)CCc2ccccc21	-12%	0%	-4%	5%[11.6 µM]	79µM*	6%
CCc1ccccc1S(=O)(=O)Cc1ccc(C(=O)NCCc2ccc(C)cc2)o1	4%	-3%	0%	·	-14%	-9%
CCCCCCCNC1=CC(=O)CC(c2ccco2)C1 (centres undefined)	?	11µM*	-17%	-27%	-24%	-25%
CCOc1ccccc1N(CC(=O)NCCSCc1ccco1)S(=O)(=O)c1ccccc1	?	28µM*	1%	-35%	?	?
Cc1ccccc1NC(=O)/C(C#N)=C\c1cc(C)n(-c2ccc(C(=O)O)cc2)c1C	-65%	?	-7%	-2%[11.6 µM]	22µM*	-29%
CCOc1ccc(/C=C2\SC(=S)N(C(C(=O)O)c3ccccc3)C2=O)cc1OC (centres undefined)	?	-16%	5%	-5%[11.6 µM]	79µM*	-10%
CCC1CCCCN1CCCNC(=O)c1ccc2c(c1)N(Cc1ccccc1F)C(=O)c1ccccc1S2(=O)=O (centres undefined)	17%	34%	6%	·	-13%	-5%
COc1cccc(CNC(=O)CCc2c(C)nn(-c3ccc(N4CCCC4)nn3)c2C)c1	19%	18%	0%	·	-3%	0%
Cc1ccc(NC(=O)Cc2ccc(-n3c(C)nc4cccnc43)cc2)c(Cl)c1	-21%	7%	-3%	·	21%	8%
CCCN(C(=O)c1cc(-c2ccco2)nc2ccccc12)c1c(N)n(Cc2ccccc2)c(=O)[nH]c1=O	20µM*	·	-17%	?	16µM*	-45%
Cc1ccc2nc3sc(C(=O)Nc4c(C)[nH]c(=O)[nH]c4=O)c(N)c3cc2c1	4%	50µM*	?	-32%	?	-26%
O=C(Nc1ccccc1O)c1ccc2c(c1)C(=O)N(N1C(=O)c3ccccc3C1=O)C2=O	7%	28µM*	0%	-36%	-20%	-13%
O=C(O)c1ccc(/C=C2\SC(=S)N(NC(=O)c3ccccc3)C2=O)cc1	?	?	-3%	-12%	-15%	?
CCc1nnc(NC(=O)c2nc(SCc3ccc(F)cc3)ncc2Cl)s1	?	0%	18%	·	-8%	-10%
CCc1ccccc1NC(=O)C(=O)NCC(c1cccnc1)N1CCN(c2ccccc2F)CC1 (centres undefined)	-5%	7%	-10%	·	-16%	-14%
O=C1c2cccc3cccc(c23)C(=O)N1/N=C/c1ccc(O)cc1O	17%	?	-12%	0%	?	-29%
O=C(Cc1ccccc1)NC1(O)C(=O)c2ccccc2C1=O	7.1µM*	31%	-14%	-2%[11.6 µM]	?	-1%
CCOC(=O)c1sc2ccccc2c1S(=O)(=O)Nc1ccc(CC)cc1	6%	4%	-7%	·	-10%	-16%[60.1 µM]
